SW480 rereplic – DNA re-replication induction in SW480 cells. SW480 DNA re-replication, Hoechst DNA content imaging, 48 h. Potency, µM (titrated, usually from 46.1 µM), actives largely listed as activators. 340,000 tested, 1.8% active. AID 624297; also: nearly all actives have a fitted effect of over 55% in size
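Cells (250 per well) received 23 nL compound or DMSO by pin tool and were kept 48 hr at 37 C, 5% CO2. Nuclei were then stained with Hoechst for 40 min and scanned for DNA content.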
ELG1 DNA repair – inhibitors of ELG1-dependent DNA repair in HEK293T cells | Potency, µM (series often up to 46.1 µM), actives largely listed as inhibitors | AID 504467 | HEK293T ELG1-luciferase reporter, luminescence, 16 h; DNA damage induced by 5-fluorouridine | 330,000 tested, 2.3% active; also: nearly all actives have a fitted effect of over 55% in size
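In this reporter screen, reduction of luminescence relative to DMSO vehicle indicated activity. Compounds and 5-fluorouridine were added together to 2,000 cells per well, incubated for 16 hr at 37 °C, then developed with ONE-Glo.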
KB-3-1 tox – kills parental KB-3-1 adenocarcinoma cells | KB-3-1 viability, CellTiter-Glo ATP luminescence, 72 h | Potency, µM (highest dose often 46.1 µM), actives largely listed as cytotoxic | 400,000 tested, 1.4% active; also: nearly all actives have a fitted effect of over 60% in size
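Cytotoxicity in the drug-sensitive parental line KB-3-1 was scored as loss of CellTiter-Glo luminescence following 72 h incubation with compound. Values come from curve fitting of normalized concentration-response data.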
MCF10A rereplic – inducers of DNA re-replication in MCF 10A breast cells. MCF 10A DNA re-replication, Hoechst nuclear intensity, 48 h. Potency, µM (top dose mostly 46.1 µM), actives largely listed as activators. 350,000 tested, 2.9% active; also: nearly all actives have a fitted effect of over 50% in size
KB-V1 cytotox – KB-V1 MDR subline cytotoxicity; 400,000 tested, 3.4% active; Potency, µM (doses to about 46.1 µM), actives largely listed as cytotoxic; KB-V1 MDR cells viability, CellTiter-Glo, 72 h; also: nearly all actives have a fitted effect of over 60% in size
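KB-V1, DMEM (no phenol red) + 10% FBS; cpd pin-transferred, titration series; 72 h, 37 degrees C; CellTiter-Glo, luminescence. Data normalized, curve-fit.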
Each line names hits and unclear results; the compound was inactive in the other large screens. The list is not random: actives were taken first. Their share in the collection is about 8.2%. Calls follow the shape of the dose curve; as a rule, active = well fitted curve in the direction sought with a large enough effect; inconclusive = small, poorly fitted or top-dose-only effect, or another doubt; inactive = no such curve, though single readings can be large; an effect the other way counts as inactive or inconclusive.

COc1ccc(CNc2ncnc3c2[nH]c2ccccc23)cc1	ELG1 DNA repair 2.1µM, MCF10A rereplic inconclusive, KB-V1 cytotox 13µM
O=C(N/N=C/c1cccc([N+](=O)[O-])c1)C(=O)N1CCCCCC1	none
COc1ccc(NS(=O)(=O)c2ccc(N3CCCC3=O)cc2)cn1	SW480 rereplic 21µM, ELG1 DNA repair inconclusive, KB-3-1 tox inconclusive, MCF10A rereplic 10µM, KB-V1 cytotox inconclusive
CC(C)(C)C(=O)Cn1c(=N)n(Cc2ccccc2Cl)c2ccccc21	SW480 rereplic inconclusive, KB-3-1 tox inconclusive
Cc1ccccc1N1CCN(C(=S)c2ccc([N+](=O)[O-])cc2)CC1	KB-V1 cytotox 16µM
O=C(Nc1nc(-c2ccccn2)cs1)c1ccco1	SW480 rereplic 4.1µM, ELG1 DNA repair inconclusive, MCF10A rereplic inconclusive
O=C(CCOc1ccccc1)Nc1ccc(Cl)c(S(=O)(=O)N2CCOCC2)c1	none
O=c1[nH]c(CN2CCN(c3ccc(O)cc3)CC2)nc2scc(-c3ccc(Cl)cc3)c12	SW480 rereplic 3.66µM, ELG1 DNA repair inconclusive, KB-3-1 tox inconclusive, MCF10A rereplic inconclusive
O=C(N/N=C/c1ccc(N2CCOCC2)cc1)c1ccccc1OCCOc1ccccc1	SW480 rereplic inconclusive, ELG1 DNA repair 16.4µM, MCF10A rereplic inconclusive, KB-V1 cytotox inconclusive
O=C(/C=C/c1ccccc1)N1CCN(CCN2C(=O)c3cccc4cccc(c34)C2=O)CC1	ELG1 DNA repair 10.3µM
Cc1ccc2c(CNCc3ccc(C)o3)c(C(=O)O)n(Cc3ccc(F)cc3)c2c1	KB-3-1 tox inconclusive (no result: SW480 rereplic, ELG1 DNA repair, MCF10A rereplic)
O=C(NC(=S)Nc1cccc(Cl)c1N1CCCCC1)c1ccco1	SW480 rereplic 18.4µM, ELG1 DNA repair inconclusive, MCF10A rereplic inconclusive
CC(=O)CSc1ncnc2sc3c(c12)CCCC3	none
O=C1c2ccccc2C(c2nnnn2-c2ccc3ccccc3c2)N1C1CC1 (centres undefined)	KB-V1 cytotox inconclusive (no result: SW480 rereplic, ELG1 DNA repair, MCF10A rereplic)
COc1ccc(/C=C/c2nc3cc(-c4ccccc4)ccc3o2)cc1O	SW480 rereplic 18µM, ELG1 DNA repair inconclusive, KB-3-1 tox inconclusive, MCF10A rereplic 5.8µM, KB-V1 cytotox inconclusive
COCc1cc(C)[nH]c(=O)c1C(=O)NC12CC3CC(CC(C3)C1)C2	ELG1 DNA repair 18µM
Cc1ccc(-n2nc(C)c3c(-c4cccs4)c(C#N)c(N)nc32)cc1	SW480 rereplic inconclusive, ELG1 DNA repair 13µM, MCF10A rereplic 8.2µM, KB-V1 cytotox inconclusive
Cc1ccc(CN(CC(O)COc2cccc3[nH]cc(C)c23)C(C)(C)C)cc1 (centres undefined)	none
Cc1oc2ncn(C)c(=O)c2c1C(=O)NC(C)c1ccccc1 (centres undefined)	none (no result: SW480 rereplic, ELG1 DNA repair, MCF10A rereplic)
COc1ccc2cc3c(N)nn(C(=O)Cc4ccc(Cl)cc4)c3nc2c1	ELG1 DNA repair inconclusive, MCF10A rereplic inconclusive
O=C(Nc1ccc2c(c1)OCCO2)c1cccc2nc3ccccc3nc12	ELG1 DNA repair inconclusive, KB-3-1 tox inconclusive, MCF10A rereplic inconclusive, KB-V1 cytotox 6.51µM
COc1ccc(NC(=O)C23CC4CC(CC(Cl)(C4)C2)C3)cc1S(=O)(=O)N1CCOCC1	ELG1 DNA repair 16.4µM
Cc1nc2c(c(=O)n1CCC1=CCCCC1)c1nc3ccccc3nc1n2/N=C/c1ccccc1	ELG1 DNA repair inconclusive, MCF10A rereplic 23µM, KB-V1 cytotox 9.2µM
CCCOc1ccccc1OCC(=O)Nc1cc(Cl)ccc1-n1cncn1	ELG1 DNA repair inconclusive, KB-V1 cytotox inconclusive
C=CCC[C@@H](Cc1ccc(F)cc1)C(=O)OC[C@@H](Cc1c[nH]c2ccccc12)NC(=O)[C@H](CC=C)CC(=O)N[C@H](CO)Cc1ccccc1	KB-3-1 tox inconclusive, MCF10A rereplic 16.4µM
CCOc1ccc(S(=O)(=O)NCc2cccs2)cc1	none
CCOc1ccc(-c2cc(-c3nc(-c4ccc(C)cc4)no3)[nH]n2)cc1	none (no result: SW480 rereplic, ELG1 DNA repair, MCF10A rereplic)
C/C(CC(=O)Nc1cc(C)ccn1)=N\NC(=O)c1cccc(C)c1O	SW480 rereplic 12µM, ELG1 DNA repair inconclusive, KB-3-1 tox inconclusive, MCF10A rereplic inconclusive, KB-V1 cytotox inconclusive
O=C(NC(=S)N1CCN(c2nc(-c3ccccc3)cs2)CC1)c1cncc(Br)c1	SW480 rereplic 16µM, ELG1 DNA repair inconclusive, KB-3-1 tox inconclusive, MCF10A rereplic 21µM, KB-V1 cytotox inconclusive
Cc1[nH]c(=O)[nH]c(=O)c1C1N2CC3(C(C)C)CN1CC(C(C)C)(C2)C3=O (centres undefined)	none (no result: SW480 rereplic, ELG1 DNA repair, MCF10A rereplic)
C=CCN1C(=O)/C(=C2/Sc3ccc(OC)cc3N2C)SC1=Nc1ccccc1	SW480 rereplic 7.31µM, MCF10A rereplic inconclusive
CCS(=O)(=O)N1CCC(c2nc(-c3ccc(C(F)(F)F)cc3)no2)CC1	ELG1 DNA repair 6.3µM, KB-3-1 tox 6.5µM
Cc1cc2ccccn2c1C(=O)c1ccc([N+](=O)[O-])o1	SW480 rereplic 20.6µM, ELG1 DNA repair inconclusive, KB-3-1 tox inconclusive, MCF10A rereplic inconclusive, KB-V1 cytotox inconclusive
COc1ccccc1NS(=O)(=O)c1cc2c(cc1Cl)NC(=O)CO2	none (no result: SW480 rereplic, ELG1 DNA repair, MCF10A rereplic)
Nc1[nH]n2c(=O)cc(-c3ccccc3)nc2c1N=Nc1ccccc1	KB-3-1 tox 8.2µM, MCF10A rereplic inconclusive, KB-V1 cytotox inconclusive
O=C(Cn1ncc2c3ccccc3n(Cc3cccc(Cl)c3)c2c1=O)NCc1ccccn1	KB-V1 cytotox inconclusive
CC(C)=NOCC(=O)Nn1c(COc2c(C)cccc2C)nc2ccccc2c1=O	none
Cc1oc(-c2ccccc2Cl)nc1CS(=O)(=O)CC(=O)NCc1ccc(F)cc1	none (no result: SW480 rereplic, ELG1 DNA repair, MCF10A rereplic)
CCOC(=O)N1CCN(C(=O)C(CC)c2ccccc2)CC1 (centres undefined)	KB-V1 cytotox 11.6µM
CCS(=O)(=O)N1Cc2ccccc2CC1C(=O)Nc1cccc(OC)c1 (centres undefined)	ELG1 DNA repair 2.3µM
COc1ccccc1N1CCN(C(=S)Nc2ccc(S(=O)(=O)N3CCOCC3)cc2)CC1	ELG1 DNA repair inconclusive
O=C1NC[C@@H](c2ccccc2)OC(=O)[C@H](Cc2ccc(F)cc2)C/C=C\C[C@@H]1CC(=O)N(CCO)Cc1ccccc1	SW480 rereplic inconclusive, KB-3-1 tox inconclusive
CCCCn1nnc(NC(=S)NC(=O)c2ccc(-c3cccc(Cl)c3Cl)o2)n1	KB-3-1 tox inconclusive, KB-V1 cytotox 14.6µM
COc1ccc(C(CNC(=O)c2cccc(S(=O)(=O)N3CCCc4ccccc43)c2)N(C)C)cc1 (centres undefined)	SW480 rereplic inconclusive, KB-3-1 tox inconclusive, KB-V1 cytotox 2.31µM (no result: ELG1 DNA repair)
Cc1ccccc1-c1cccc([C@@H]2C[C@H]3[C@H](CON3C)CN2Cc2ccccc2)c1	MCF10A rereplic 18µM (no result: ELG1 DNA repair)
COC(=O)c1sccc1NC(=O)CSc1ccc(Cl)cc1	KB-V1 cytotox 23µM
O=[N+]([O-])c1cccc(-c2nnc(-c3ccccc3)o2)c1	ELG1 DNA repair inconclusive, MCF10A rereplic inconclusive

Screening data deposited in PubChem by National Center for Advancing Translational Sciences (NCATS).
